Only some compounds are listed: those with a hit (about 7.9% of all), similar ones and a draw of the others.
MCF10A rerep: DNA re-replication induction in MCF 10a cells; MCF 10A DNA re-replication, Hoechst nuclear intensity, 48 h; Potency, µM (series often up to 46.1 µM), for inactives: top-dose activity, positive = re-replication, usual class: activators; hit rate 2.9% among 350,000; AID 624296; also: % of control where 0% means no effect; nearly all actives have a fitted effect of over 50% in size
SW480 rereplic: induces DNA re-replication in SW480 colon adenocarcinoma cells. SW480 DNA re-replication, Hoechst DNA content imaging, 48 h. Potency, µM (highest dose often 46.1 µM), without a hit: at the highest dose re-replication activation, hits mostly activators. hit rate 1.8% among 340,000; also: % of control where 0% means no effect; nearly all actives have a fitted effect of over 55% in size
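Quantitative HTS format with DMSO vehicle controls; 48 hr drug incubation at 37 C, then 40 min Hoechst staining and scanning imager measurement at 405 nm excitation.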
HT1080 IDH1KD tx: HT-1080 IDH1 knockdown cell toxicity (counter line); HT-1080 IDH1 knockdown viability, ATP luminescence, 48 h; hit rate 2% among 360,000; AID 686971; Potency, µM (doses to about 46.1 µM), without a hit: at the highest dose activity, negative = toxicity, usual class: cytotoxic;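 also: 0% = DMSO wells and -100% = cell-free medium wells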
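CellTiter-Glo luminescence after 48 h compound exposure at 37 degrees C of IDH1-knockdown HT-1080 cells in 5% FBS RPMI. %Activity scaled between DMSO wells and cell-free media wells, with curves fitted and assigned curve classes.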
HT1080-NT tox: kills 2HG-producing HT-1080-NT fibrosarcoma cells; AID 686970; HT-1080-NT fibrosarcoma viability, CellTiter-Glo ATP luminescence, 48 h; Potency, µM (titrated, usually from 46.1 µM), inactives show at the top dose activity, negative = less viability, most hits filed as cytotoxic; hit rate 1.6% among 360,000;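 also: NT is the 2HG producing partner of a matched IDH1 knockdown line; 0% = DMSO-treated cells and -100% = media-only wells without cells; nearly all actives have a fitted effect of over 55% in size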
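Fibrosarcoma NT cells, 750 per well in 5% FBS RPMI, were exposed to compound for 48 hours. Viability: CellTiter-Glo luminescence.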
KB-3-1 cytotox: kills parental KB-3-1 adenocarcinoma cells | hit rate 1.4% among 400,000 | Potency, µM (series often up to 46.1 µM), actives largely listed as cytotoxic | KB-3-1 viability, CellTiter-Glo ATP luminescence, 72 h | AID 1347075; also: % is scaled to controls: 0 for no effect and ±100 for the full control effect; nearly all actives have a fitted effect of over 60% in size
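Cytotoxicity in the drug-sensitive parental line KB-3-1 was scored as loss of CellTiter-Glo luminescence following 72 h incubation with compound. Values come from curve fitting of normalized concentration-response data.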
KB-V1 MDR tox: KB-V1 MDR subline cytotoxicity; KB-V1 MDR cells viability, CellTiter-Glo, 72 h; Potency, µM (series often up to 46.1 µM), most hits filed as cytotoxic; hit rate 3.4% among 400,000; AID 1347076; also: % is scaled to controls: 0 for no effect and ±100 for the full control effect; nearly all actives have a fitted effect of over 60% in size
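Following 72 h at 37 degrees C with compound, KB-V1 cell viability was read by CellTiter-Glo luminescence, medium being phenol-red-free DMEM plus 10% FBS; concentration-response parameters came from normalized, curve-fitted qHTS data.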
Starred values were filed as active, the others as inactive; i = inactive; ? = inconclusive; . = no result given; [ ] = another dose, or the depositor's remark. Calls follow the shape of the dose curve; as a rule, active = well fitted curve in the direction sought with a large enough effect; inconclusive = small, poorly fitted or top-dose-only effect, or another doubt; inactive = no such curve, though single readings can be large; an effect the other way counts as inactive or inconclusive. Potency is read from the fitted curve at half-maximal effect.

SMILES	MCF10A rerep	SW480 rereplic	HT1080 IDH1KD tx	HT1080-NT tox	KB-3-1 cytotox	KB-V1 MDR tox
CCOc1ccc(Nc2nc(Cc3nnc(SCC(=O)c4ccc(C)c(C)c4)o3)cs2)cc1	12.6%	?	?	?	i	13µM*
O=C(COC(=O)/C=C/c1ccc([N+](=O)[O-])cc1)NC(c1ccccc1)c1ccccc1	23.1µM*	20.4%	-13.2%	-13.7%	i	i
CCOc1ccc(CCn2c(-c3ccco3)nc3ccccc3c2=O)cc1OCC	?	?	3.55µM*	?	?	7.31µM*
CN(C)CC(O)COc1cccc(OCC(O)CN(C)C)c1 (centres undefined)	-1.0%	-3.4%	12.3%	-0.1%	i	i
COc1cc2c(cc1OC)C(c1ccc(Br)cc1)CC(=O)N2 (centres undefined)	0.651µM*	?	-3.0%	-1.9%	i	i
COCCCN(C(=O)c1ccco1)c1nc(-c2cc(OC)ccc2OC)cs1	23.6%	-2.2%	3.6%	?	i	1.84µM*
C/C(=N\NC(=O)c1nnn(-c2nonc2N)c1CN(C)c1ccccc1)c1ccccc1O	?	3.26µM*	?	?	6.51µM*	i
CC(C)(C)c1ccc(CNC(=O)C2CCCN2C(=O)Nc2ccccc2)cc1 (centres undefined)	-0.9%	-1.2%	-1.9%	-20.7%	i	i
CC(=O)C(C(C)=O)c1c(Cl)c(O)c(O)c2c(C(=O)c3ccccc3)coc12	?	-0.4%[9.22 µM]	11.6µM*	?	13µM*	?
CSc1ccccc1NC(=O)Nc1ccc(F)c(Cl)c1	?	-0.6%	0.7%	-2.9%	i	20.6µM*
Cc1ccc(C)c(Cn2nc(-c3cc(C)ccc3C)ccc2=O)c1	?	116.3%	18.4µM*	?	i	?
CCOc1ccc(-c2cc(C(=O)OC)nc3c2c(=O)n(C)c(=O)n3C)cc1	23.1µM*	?	5.1%	7.1%	i	i
CC(=O)N1c2ccccc2Oc2cc3ccccc3cc21	-1.2%	12.7%	-6.5%	-7.6%	i	i
O=C1C(Cl)=C(Nc2ccc3cn[nH]c3c2)C(=O)c2ccccc21	0.581µM*	2.31µM*	2.59µM*	?	?	?
Cc1cccc(N2CCN(C(=O)CCNC(=O)Cn3ccc4ccccc4c3=O)CC2)c1C	1.3%	2.2%	0.9%	-0.5%	i	20.6µM*
CC(C)OC(=O)/C(=C/c1ccc(Br)cc1)NC(=O)c1ccco1	2.6%	-61.1%	-1.9%	-1.7%	i	16.4µM*
COc1cccc2c1C(=O)c1c(O)c3c(c(O)c1C2=O)CC(O)(C(C)=O)CC3OC1CC(N(C)C)C(O)C(C)O1 (centres undefined)	-0.9%	?	0.731µM*	?	?	7.31µM*
CC[N+]1(C)CCC(O)(/C=C/c2ccccc2)C(C(=O)/C=C/c2ccccc2)C1 (centres undefined)	?	20.6µM*	7.31µM*	-16.6%	?	?
CCOc1ccc(N(Cc2ccc(OC)cc2)C(=O)c2ccco2)cc1	17.9%	18.0%	?	?	i	?
COc1ccccc1NS(=O)(=O)c1cc(NC(=O)CNC(=O)c2cc(C)cc(C)c2)ccc1C	6.3%	?	0.5%	5.0%	i	18.4µM*
Cc1sc2ncnc(N(C)Cc3ccco3)c2c1C	-7.0%	-0.6%	-16.1%	-16.0%	i	?
CC(c1nnc(SCC(=O)c2c(N)n(C3CC3)c(=O)[nH]c2=O)n1-c1ccc(F)cc1)N(C)C (centres undefined)	7.8%	-3.7%	2.2%	-1.3%	i	i
COc1ccc(C(=O)C(CCCCC(CN(C)C)C(=O)c2ccc(OC)cc2)CN(C)C)cc1 (centres undefined)	?	?	?	-14.2%	i	13µM*
CCOC(=O)c1c(-c2ccccc2)csc1NC(=O)CSc1nncs1	22.6%	-15.0%	-17.6%	-20.5%	i	?
CCOc1ccccc1/C=N/Nc1cc(C)nc2ccc(C)cc12	?	-4.4%	-0.8%	2.4%	i	i
SMILES	MCF10A rerep	SW480 rereplic	HT1080 IDH1KD tx	HT1080-NT tox	KB-3-1 cytotox	KB-V1 MDR tox
CC1(C)CC(=O)C2=C(C1)N(c1ccccc1)C(N)=C(C#N)C2c1ccccc1 (centres undefined)	6.8%	-1.6%	1.7%	4.6%	i	i
CCOC(=O)C1CCCN(C(=O)C2CCN(c3nnc(C)c4c(C)n(-c5ccccc5)nc34)CC2)C1 (centres undefined)	.	.	.	.	i	i
Nc1nc2c(c(=O)[nH]1)N(C=O)[C@H](CNc1ccc(C(=O)N[C@@H](CCC(=O)O)C(=O)O)cc1)CN2	-2.3%[20.6 µM]	?	.	.	.	.
CCCCOC(=O)C1C2CCC(O2)C1C(=O)OCC (centres undefined)	-4.2%	-1.0%	0.1%	-9.5%	.	.
CCOc1ccccc1NS(=O)(=O)c1cc(-c2cnc(C3CC3)o2)ccc1C	.	.	.	.	?	i
CCOC(=O)C1(C)CCN1C(=O)c1cc(F)cc(F)c1 (centres undefined)	.	.	9.3%	17.1%	i	i
Cc1ccc2nc3c(cc(C(=O)NC4CCCCC4)c(=N)n3C3CCCCC3)c(=O)n2c1	?	18.4µM*	?	1.0%	?	?
c1ccc(CCNc2nc3ccccc3s2)cc1	?	-3.1%	?	?	i	18.4µM*
CCN1CCn2c3c(c4cc(Cl)ccc42)CCCC31 (centres undefined)	-5.5%	4.6%	?	-28.9%	i	i
COc1ccc(-c2nc(CS(=O)(=O)CC(=O)NC3CCC(C)CC3)c(C)o2)cc1 (centres undefined)	-0.4%	?	-5.4%	1.9%	i	i
COc1ccc(OC)c(N/C=C/C(=C(C#N)C#N)N(C)C)c1	10.1%	0.5%	-19.1%	-26.9%	16.4µM*	i
CCC(c1nnnn1-c1ccc2c(c1)OCCO2)N1CCN(c2ncccc2C(F)(F)F)CC1 (centres undefined)	.	.	?	-11.1%	?	?
Clc1ccc(CSc2nncn2-c2ccccn2)cc1	9.7%	3.5%	-3.7%	-4.0%	i	i
O=C(/C=C/c1ccc2c(c1)OCCCO2)c1ccc2ccccc2c1O	18.4µM*	1.9%	?	-28.8%	i	?
CC(C)C[C@H]1CNC(=S)N1CC1CCCN1C[C@H](Cc1ccc(O)cc1)N1C[C@H](Cc2ccccc2)N(CC2CCCCCC2)C1=S (some centres undefined)	-12.1%	?	-6.6%	0.0%	i	?
CCOC(=O)/C(=N\Nc1ccccc1[N+](=O)[O-])c1csc(N)n1	0.4%	-2.3%	-1.4%	-2.0%	i	i
COc1ccc(CCNC(=O)CCn2c(=O)c3ccccc3n(Cc3cc(C)ccc3C)c2=O)cc1OC	.	.	.	.	i	i
CCCOc1ccc(C(F)(F)F)cc1NC(=O)C1CC(=O)N(Cc2ccco2)C1 (centres undefined)	-0.9%	-3.0%	-3.7%	-21.6%	i	?
COc1cccc(-c2cc(N3C(=O)Nc4ccccc4N3O)n[nH]2)c1	1.1%	-7.2%	9.6%	11.0%	i	i

Assay outcomes as filed in PubChem BioAssay.
